40 compounds from PubChem BioAssay (NCI) can be followed below.

Compounds without any hit were thinned out: in the full panel of roughly 83,000, 20% have a hit.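 Assay: single dose, 48 h. Readout: percent growth (0 = no net growth; negative = cell death). Active: <10.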 Values without a mark were called inactive. Activity calls are given as the source filed them.

The subject of this assay is T-47D breast. Kind of assay: NCI-60 one-dose screen, 48 h (100 = growth as untreated, 0 = no growth, -100 = all killed). The conditions noted are these: 10 µM unless noted. The procedure: Growth inhibition of the T-47D human tumor cell line is measured as a screen for anti-cancer activity. Cells are grown in 96 well plates and exposed to the test compound for 48 hours. Compounds are tested at a single concentration, which is 10^-5 M for most compounds. The reported endpoint is percent growth (GI% or GIPRCNT), where numbers from 0 - 100% represent growth inhibition, and numbers from -100% - 0 represent cell death. For example, a value of 40 represents 60% growth inhibition. A value of 0 means no net growth occurred over the course of the experiment. A value of -40 indicates 40% of cells at the beginning of the experiment died by the end of the experiment. A value of -100 means all cells are dead at the end of the experiment.
NCI-60 Human Tumor Cell Lines Screen was performed using the standard one-dose NCI protocol, which is described in more detail at https://dtp.cancer.gov/discovery_development/nci-60/default.htm.
Compounds with GIPRCNT values below 10 were considered active. Activity score was based on GIPRCNT using the following formula: […]
Score is 0 for GIPRCNT values of 100 or above, 50 for GIPRCNT values of 0, and 100 for GIPRCNT values of -100.
Take `O=C(N/N=C/c1cc(Cl)ccc1O)C(=O)N/N=C/c1cc(Cl)ccc1O`: the growth was 73.5%. To `CCOC(=O)c1csc(-c2ccc(COC(=O)c3ccccc3)o2)n1` belongs 102%; to `N=C(N)N=Nc1ccc(NN=C(N)N)c2ccccc12`, 86.3%.

Regarding `CCOC(=O)CNS(=O)(=O)CC(=O)c1ccccc1`, the growth was 91.9%.

`N#Cc1c2cccnc2c2nnc3cc(Cl)c(Cl)cc3n12`: the growth is 25.9%. As to `Cc1ccc2c(c1)C(=O)CCS2`, the growth was 106%. To `O=C(Nc1ccc(-n2cc(-c3ccncc3)c(-c3ccc(Cl)c(O)c3)n2)cc1)c1ccc(Cl)c(C(F)(F)F)c1` belongs 47.2%. As to `CC(C)(C)c1ccc([I+]c2ccc(C(C)(C)C)cc2)cc1`, the growth is 11.3%. `CCCCCCCCCCCCOC(=O)/C=C\C(=O)NC(N)=O`: the growth is 80.3%. The figure for `CC1=NN(c2cccc(Cl)c2)C(=O)/C1=C\c1cn(-c2nc(N3CCOCC3)nc(N3CCOCC3)n2)c2ccccc12` is 99.8%; for `Nc1cc(N)c2nc(-c3ccccc3)c(NCCc3ccc(Cl)c(Cl)c3)nc2c1` it is -11.5% (active); for `COc1ccc(Cn2cc3c(c2-c2ccccc2)CCc2cnoc2-3)cc1N` it is 37.2%. The figure for `CCCCCCCCCCCCc1ccc([N+](CC)(CC)CC)cc1` is 18.6%; for `CC(C)(C)c1cc(C[P+](c2ccc(Cl)cc2)(c2ccc(Cl)cc2)c2ccc(Cl)cc2)cc(C(C)(C)C)c1O` it is 56.1%. The figure for `CCCCCN1CCN(C(CC(=O)c2ccccc2)C(=O)c2ccccc2)CC1` (stereo not given) is 101%; for `COc1ccc2oc(=O)cc(CN3C(=O)S/C(=C\c4ccc(Cl)cc4)C3=O)c2c1` it is 86.6%.

As for `O=C(/C=C/c1cccc(O)c1)c1cccc(-n2cc(-c3ccc(Cl)cc3)[nH]c2=O)c1`, the growth was -0.126% (active).

In the case of `CCCOC(=O)c1c(C)n(C)c2scc[n+]12`, the growth was 92.8%.

Turning to `Br/C(=N\Nc1nn[nH]n1)c1ccccc1`, the growth was 101%. The figure for `O=C(CN1C(=O)NC(c2ccccc2)(c2ccccc2)C1=O)c1ccc(N2CCCC2)cc1` is 81.2%; for `CCCCCCCCCCCCCCCCCC1=NCCN1CS(=O)(=O)O` it is 57.4%. For `CCOC(=O)CCCCCCCCC(=O)OCC`, the growth is 89.6%. To `COc1ccc2sc(-n3nc4nc5n(c(=O)c4c3N)-c3ccccc3Sc3ccccc3-5)nc2c1` belongs 29.2%; to `C=CCC(CCC(CC=C)C(=O)OCC)C(=O)OCC` (stereo not given), 105%. The figure for `CC1(c2ccc(Br)cc2)NC(=O)NC1=O` (stereo not given) is 82.2%; for `CCCCCCCCCCCCCCCCC(=O)O.CCCCCCCCCCCCCCCCCC(=O)O.CCCCCCCCCCCCCCCCCC(=O)O.CCCCCCCCCCCCCCCCCC(=O)O.CCCCCCCCCCCCCCCCCC(=O)O.CO[CH-]OC12COC1CC(O)C1(C)C(O)C(OC(C)O)C3=C(C)C(OC(=O)C(O)C([NH-])c4ccccc4)CC(O)(C(OC(=O)c4ccccc4)C21)C3(C)C.[Cu+].[Zn].[Zn].[Zn].[Zn].[Zn]` (stereo not given) it is 45.9%. To `COc1cc(N2C(=O)C=CC2=O)ccc1N1C(=O)C=CC1=O` belongs 77.4%; to `CC(C)(C)c1ccc(OCCOC(=O)CBr)cc1`, 94.2%; to `CCc1c(C)c2ccc(OCC(=O)N=Nc3c(O)[nH]c4ccccc34)c(C)c2oc1=O`, -53.3% (active). For the compound `COc1ccc2nc3cc(Cl)ccc3c(NCCCNC(C)=O)c2c1`, the growth was 38.1%. The figure for `C=CCSc1nnc(COc2ccc3c(C)c(Cc4ccccc4)c(=O)oc3c2C)o1` is 96%; for `O=c1[nH]c2cc(O)ccc2n2cc3c(F)cccc3c12` it is 39.1%; for `O=C(NCCO)C(F)(F)F` it is 95.8%. To `COc1ccc(-c2nc(SCC(C)C)nc(Nc3ccc(C)cc3)c2C#N)cc1` belongs 32.4%; to `COc1ccc(OC)c(Cn2cc3c(c2-c2ccccc2)CCc2cnoc2-3)c1`, 32.2%. As to `COc1cc(OC)c(NC(=O)n2ncc3cc(Nc4ncnc5ccccc45)ccc32)cc1Cl`, the growth is 97.3%. To `COc1cc2c(c3c1c(=O)c1cccc(F)c1n3C)C=CC(C)(C)O2` belongs 89.2%; to `NC(CSC(c1ccccc1)(c1ccccc1)c1ccccc1)C(=O)NCC(=O)O` (stereo not given), 96.1%; to `CCCCS(=O)(=O)c1cc(Nc2ccc(O)c3c2C(=O)c2ccccc2C3=O)ccc1C`, 75.6%. For `O=C(N/N=C\c1ccc(-c2ccc(Br)cc2)o1)c1cc2oc(-c3cccc(C(F)(F)F)c3)cc2[nH]1`, the growth was 101%.
